Compound activity from PubChem BioAssay.
Sampled rows, rich in hits. Any-hit rate of the full collection: about 6.8%.
C diff growth: inhibitors of Clostridium difficile growth; growth activity, negative = inhibition, % at 16 µg/mL (by protocol); 0.25% of 86,000 active; Clostridium difficile clinical isolate growth, OD600, 24 h; hits give low values;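 active = mean growth activity at or below -80% and every replicate also at or below -80%; inconclusive = mean at or below -80% but some replicate above -80%; inactive = mean growth activity above -80%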;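 also: 0% = DMSO wells and -100% = levofloxacin 16 µg/mL wells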
Pf Dd2 growth: inhibitors of Plasmodium falciparum Dd2 growth | P. falciparum Dd2 growth, SYBR Green, 72 h; hits give low values | activity change, % at 10 µM | 2.3% of 94,000 active | AID 1159554; in the data active = activity change below about -80%; inconclusive = no clear call, values can overlap the other calls
T cruzi growth-1: T. cruzi proliferation inhibition; T. cruzi beta-gal in NIH3T3, GalScreen luminescence, 90 h; AID 624255; inhibition, % at 8.34 µM; 5.9% of 77,000 active;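 active = mean inhibition above about 93%, with at least 55% of replicates each passing it, limit read from the data, passing the limit was not always enough; inconclusive = only one of those two conditions holds; inactive = neither condition holds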
T cruzi growth-2: Trypanosoma cruzi proliferation inhibition; shares compounds with T cruzi growth-1; T. cruzi beta-gal in NIH3T3, GalScreen luminescence, 90 h; inhibition, % at 8.35 µM; 72% of 5,600 active; AID 651739;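 active = mean replicate inhibition above about 95% and at least 55% of replicates individually reaching it, limit read from the data; inconclusive = only one of the two criteria is met; inactive = neither criterion is met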
T cruzi growth-3: inhibitors of T. cruzi proliferation; shares compounds with T cruzi growth-1; T. cruzi beta-gal in NIH3T3, GalScreen luminescence, 90 h; inhibition, % at 2.09 µM; 21% of 5,600 active;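 active = mean inhibition above about 95%, with at least 55% of replicates also reaching it, limit read from the data; inconclusive = meets just one of the two conditions; inactive = meets neither condition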;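 also: plate controls were neutral control median for no effect and positive control median for full effect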
3T3 cytotox: cytotoxicity in mouse NIH/3T3 fibroblasts; shares compounds with T cruzi growth-1; NIH/3T3 viability, CellTiter-Glo ATP luminescence, 90 h; cytotoxicity (signal decrease), % at 8.35 µM; 14% of 5,600 active;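 active = mean signal decrease across replicates above about 35% based on untreated-well scatter, with enough replicates individually passing, limit read from the data; inconclusive = no rule stated though some were filed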;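 also: 0% = median of neutral control wells and 100% = median of positive control wells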
3T3 cytotox 2: NIH/3T3 (mouse) viability loss. inhibition, % at 24.9 µM. shares compounds with T cruzi growth-1. NIH/3T3 viability, CellTiter-Glo ATP luminescence, 90 h. AID 651744. 56% of 5,600 active;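 active = mean loss of cell viability signal at or above a set limit, and enough replicates individually reaching it; inconclusive = meets only the mean limit or only the replicate share; inactive = meets neither condition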;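 also: 0% = median of neutral control wells and 100% = median of positive control wells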
* hit, by the source's call; ? = inconclusive; · = no result shown.

SMILES	C diff growth	Pf Dd2 growth	T cruzi growth-1	T cruzi growth-2	T cruzi growth-3	3T3 cytotox	3T3 cytotox 2
COc1ccc(S(=O)(=O)Nc2ccc3c(c2)C(=O)N([C@H](C)CO)C[C@@H](C)[C@H](CN(C)Cc2ccc(Cl)c(Cl)c2)O3)cc1	8.3	0.6	119.6*	102.2*	21.9	9.2	104.2*
O=C(c1cccc(F)c1)N1CCCCN2[C@H](CO)[C@H](c3ccc(-c4ccncc4)cc3)[C@@H]2C1	-0.9	-40.7	110.4*	113.1*	82.0	-12.2	0.1
COc1ccc(S(=O)(=O)N(C)C[C@@H]2OCCCC[C@@H](C)Oc3ccc(NC(=O)Nc4ccc(C(F)(F)F)cc4)cc3C(=O)N([C@@H](C)CO)C[C@H]2C)cc1	0.9	-75.0	89.8	·	·	·	·
CCS(=O)(=O)N1[C@H](C#N)[C@@H](c2ccc(-c3cccc(F)c3)cc2)[C@@H]1CO	16.4	24.2	4.6	·	·	·	·
COc1ccc(-c2ccc3n(c2=O)C[C@H]2[C@H](CO)[C@@H](C(=O)N(C)C)[C@@H]3N2Cc2ccncc2)cc1	0.5	-11.4	-8.1	·	·	·	·
C[C@@H]1CCCCO[C@H](CN(C)CC2CCCCC2)[C@@H](C)CN([C@H](C)CO)C(=O)c2cc(NC(=O)Nc3ccccc3)ccc2O1	10.1	-58.3	109.2*	111.5*	91.0	4.0	94.6*
C[C@@H]1CCCCO[C@H](CN(C)C(=O)Nc2ccc(C(F)(F)F)cc2)[C@H](C)CN([C@@H](C)CO)C(=O)c2cc(NC(=O)c3ccncc3)ccc2O1	11.4	-61.0	90.0	·	·	·	·
C[C@H](CO)N1C[C@H](C)[C@H](CN(C)C(=O)c2ccccc2F)Oc2ncc(-c3cccnc3)cc2C1=O	-3.6	31.1	34.6	·	·	·	·
COc1ccccc1-c1ccc([C@H]2[C@H](CO)N3CCCCN(C(=O)c4cccnc4)C[C@@H]23)cc1	-7.3	-14.6	97.5*	?	69.9	?	39.4*
COc1ccc(NC(=O)N(C)C[C@H]2OCCCC[C@H](C)Oc3ccc(NC(=O)CCC(F)(F)F)cc3C(=O)N([C@@H](C)CO)C[C@@H]2C)cc1	-20.4	-17.6	53.3	·	·	·	·
C[C@@H]1CCCCO[C@H](CN(C)Cc2ccc(Cl)c(Cl)c2)[C@@H](C)CN([C@@H](C)CO)C(=O)c2cc(NS(=O)(=O)c3ccc(F)cc3)ccc2O1	29.1	-48.4	·	·	·	·	·
C[C@@H]1CN([C@H](C)CO)C(=O)c2cccc(NC(=O)NC3CCCCC3)c2O[C@@H]1CN(C)Cc1ccc(-c2ccccc2)cc1	16.7	-33.8	114.6*	101.5*	67.5	6.0	?
Cc1noc(C)c1NC(=O)Nc1ccc2c(c1)CC(=O)N([C@H](C)CO)C[C@H](C)[C@@H](CN(C)C(=O)Nc1c(C)noc1C)O2	-0.3	22.9	41.3	·	·	·	·
COc1cccc(S(=O)(=O)N2CCC3(CC2)CN(C(=O)Nc2ccc(F)cc2)[C@@H](CO)c2[nH]c4cc(OC)ccc4c23)c1	6.5	-75.3	·	·	·	·	·
N#C[C@H]1[C@@H](c2ccc(C#Cc3ccc(F)cc3)cc2)[C@H](CO)N1C(=O)Nc1ccc(F)cc1	3.0	-31.5	88.1	·	·	·	·
COc1cccc(C(=O)Nc2ccc3c(c2)C(=O)N(C)C[C@H](OC)[C@@H](C)CN(CCc2ccccc2)[C@H](C)CO3)c1	·	-49.1	84.2	·	·	·	·
COc1ccc(S(=O)(=O)N(C)C[C@@H]2OCCCC[C@H](C)Oc3ccc(NC(=O)Nc4cccc5ccccc45)cc3C(=O)N([C@H](C)CO)C[C@@H]2C)cc1	1.4	-56.5	82.1	·	·	·	·
COc1ccc(S(=O)(=O)Nc2ccc3c(c2)C(=O)N([C@@H](C)CO)C[C@@H](C)[C@H](CN(C)S(=O)(=O)c2ccc(Cl)cc2)OCCCC[C@@H](C)O3)cc1	-4.2	-36.8	?	104.9*	104.2*	9.6	32.7*
CC(=O)N(C)C[C@@H]1Oc2ncc(C#C[C@@H](C)O)cc2C(=O)N([C@@H](C)CO)C[C@@H]1C	·	84.4	9.7	·	·	·	·
CN(C)C(=O)C[C@@H]1CC[C@H]2[C@@H](COC[C@H](O)CN2Cc2nccs2)O1	-0.4	11.9	-35.5	·	·	·	·
O=C(Nc1ccc(F)cc1)N1CCCCN2[C@H](CO)[C@@H](c3ccc(C#Cc4ccccn4)cc3)[C@H]2C1	7.1	-37.0	93.0	·	·	·	·
COc1ccc(S(=O)(=O)Nc2ccc3c(c2)C(=O)N([C@H](C)CO)C[C@H](C)[C@H](CN(C)S(=O)(=O)c2ccc(C)cc2)O3)cc1	15.1	-61.5	55.5	·	·	·	·
